# VDR inhibitor: Inhibitors of the vitamin D receptor (VDR): qHTS; 400,000 tested, 0.93% active; AID 504847, 2011; VDR-SRC2-3 peptide fluorescence polarization, 2 h; Potency, µM, inactives show max response, negative = inhibition, actives largely listed as inhibitors; Vitamin D3 receptor (Homo sapiens), P11473; further: potency means the concentration at half of the fitted maximal effect
#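 Inhibition of the VDR/SRC2-3 peptide interaction is quantified by fluorescence polarization. Compounds (23 nl, pintool) incubate with the reagents for 2 hours at ambient room temperature.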
# KAT2A inh: qHTS Assay for Inhibitors of GCN5L2 | GCN5L2 HAT assay, ThioGlo1 CoA-SH fluorescence | 390,000 tested, 0.21% active | Histone acetyltransferase KAT2A (Homo sapiens), Q92830 | AID 504327, 2011 | Potency, µM (doses to about 58.9 µM), without a hit: top-dose activity change, negative = inhibition, most hits filed as inhibitors; further: potency means the concentration at half of the fitted maximal effect
#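 Free CoA generated was detected with ThioGlo1 (50uM) fluorescence at Ex340nm/Em540nm, read immediately and after 20 min at room temperature. Enzyme, 20 nM in HEPES pH 7.5 buffer, saw compounds 15 min before adding 75uM H3(1-25) peptide and 70uM acetyl-CoA.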
# PI4K2A block: qHTS for small molecular inhibitors of PI4K2A; Phosphatidylinositol 4-kinase type 2-alpha (Homo sapiens), Q9BTU6; purified PI4K2A, ADP-Glo luminescence, 1 h; hits give low values; 420,000 tested, 0.13% active; AID 1346378, 2018; activity change, negative = inhibition, % at 76.9 µM; in the data active means activity change below about -50%; inconclusive means mostly about -30% to -49%;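 further: -100% = wells without enzyme as full effect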
# Target sequence (Q9BTU6 whole entry, looked up): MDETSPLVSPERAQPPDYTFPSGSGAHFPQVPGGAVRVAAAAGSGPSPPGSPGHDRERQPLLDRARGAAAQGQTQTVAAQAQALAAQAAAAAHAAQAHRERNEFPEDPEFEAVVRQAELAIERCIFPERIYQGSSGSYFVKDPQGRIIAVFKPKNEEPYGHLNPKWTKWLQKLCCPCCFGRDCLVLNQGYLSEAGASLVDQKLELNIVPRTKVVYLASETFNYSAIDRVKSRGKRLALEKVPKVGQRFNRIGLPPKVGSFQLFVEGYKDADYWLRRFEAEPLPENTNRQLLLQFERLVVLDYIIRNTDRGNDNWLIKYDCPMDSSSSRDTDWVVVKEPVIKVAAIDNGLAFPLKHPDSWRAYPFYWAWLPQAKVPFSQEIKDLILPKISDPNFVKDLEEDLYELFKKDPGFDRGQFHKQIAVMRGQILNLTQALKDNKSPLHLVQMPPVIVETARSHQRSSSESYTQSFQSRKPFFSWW
#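 In this quantitative HTS, ADP production by PI4K2A was quantified luminescently after 1 h at ambient temperature; 100 microM adenosine served as plate-quality control.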
# GLS inhibitor: qHTS for Inhibitors of Glutaminase (GLS) | Glutaminase kidney isoform, mitochondrial (Homo sapiens), O94925 | GLS enzymatic activity, qHTS titration | Potency, µM (series often up to 45.5 µM), for the others: at the top dose activity change, negative = inhibition, most hits filed as inhibitors | 410,000 tested, 0.21% active | AID 624170, 2012; further: potency means the concentration at half of the fitted maximal effect
#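 hKGA in 45 mM KH2PO4 (pH 8.2), 0.02% Tween-20 with compound, then 1mM L-Glutamine (stock as added) plus glutamate oxidase/HRP/Amplex red coupling mix. Fluorescence read initially and after 30 min at RT; signal change reflects glutamate formation.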
# PLK1 PBD inh: qHTS for Inhibitors of PLK1-PDB (polo-like kinase 1 - polo-box domain): Primary Screen | Potency, µM, for the others: max response, negative = inhibition, usual class: inhibitors | 360,000 tested, 2.8% active | Plk1 PBD binding of FITC phosphopeptide, fluorescence polarization | Serine/threonine-protein kinase PLK1 (Homo sapiens), P53350; further: potency means the concentration at half of the fitted maximal effect; series mostly up to about 57 µM; nearly all actives have a fitted effect of over 65% in size
# Starred values were filed as active, the others as inactive; ? = inconclusive; · = no result shown. This is a sample that favours compounds with a hit; in the whole collection about 3.1% have one here. Unless noted, the call rests on the fitted dose curve; in most records, active means well fitted curve in the direction sought with a large enough effect; inconclusive means small, poorly fitted or top-dose-only effect, or another doubt; inactive means no such curve, though single readings can be large; an effect the other way counts as inactive or inconclusive. Unless noted, on the % scale 0 is the no-effect control and ±100 the full control effect.
SMILES,VDR inhibitor,KAT2A inh,PI4K2A block,GLS inhibitor,PLK1 PBD inh
NC(=O)c1ccsc1NC(=O)c1cccs1,12.5%,·,71.2,-2.8%,2.2%
O=C(c1cccc(F)c1)N1CCCC(c2nc(-c3cccs3)no2)C1 (centres undefined),·,·,-1.1,·,·
COc1ccc(-n2cnc3cc(NCc4cccs4)ccc32)cc1,-10.0%,-2.2%,-7.8,28.3%,26.7µM*
Cc1ccc(C)c(OCC(O)CN2C(C)CCCC2C)c1 (centres undefined),-12.4%,3.8%,-1.4,-23.5%,11.9µM*
CCOC(=O)/C(=C\c1c[nH]c2ccccc12)NC(C)=O,?,-9.7%,-1.7,5.4%,21.2µM*
CCC1(c2ccccc2)NC(=O)N(CC(=O)Nc2ccc(OC)nc2)C1=O (centres undefined),2.5%,-0.7%,2.6,1.6%,13.4µM*
O=C(Nc1ccc(S(=O)(=O)Nc2cnc3ccccc3n2)cc1)c1ccc(Cl)cc1Cl,-16.1%,·,4.6,-0.5%,-13.6%
COc1cccc(C(=O)NC2C(=O)N3C(C(=O)O)=C(COC(C)=O)CSC23)c1 (centres undefined),?,0.1%,-8.4,-2.6%,21.2µM*
Cc1onc(-c2c(F)cccc2Cl)c1C(=O)N[C@@H]1C(=O)N2C(C(=O)O)C(C)(C)S[C@H]12 (some centres undefined),-8.1%,-3.3%,-0.7,11.2µM*,-13.0%
S=P(c1ccc(N2CCOCC2)cc1N1CCOCC1)(N1CCOCC1)N1CCOCC1,79.4µM*,9.2%,-15.4,-15.4%,21.2µM*
COc1cc(CNCc2ccco2)ccc1OCc1ccccc1,-0.1%,-2.1%,3.3,5.6%,-16.1%
Cc1ccc(NC(=O)CCNC(=O)N2CC(=O)Nc3ccccc32)cc1Cl,·,·,9.8,-5.8%,2.0%
O=C(COC(=O)C1CCC(=O)N1)Nc1ccccc1Br (centres undefined),22.4µM*,0.8%,-4.7,-0.7%,21.2µM*
O=C(O)c1ccc(N/N=C/c2cc(Br)cs2)cc1,-15.7%,11.6%,-5.2,8.91µM*,-11.9%
CC(Sc1nc(NCc2ccccc2)nc(N2CCOCC2)n1)C(=O)Nc1ccccc1 (centres undefined),-20.6%,-1.4%,-8.0,-4.2%,29.9µM*
CSc1ncc(C(=O)NCc2ccc(F)cc2)c(-c2ccccc2)n1,8.4%,-10.8%,-4.4,0.3%,·
Cc1cc(C)n(C(C[N+](=O)[O-])c2ccc(Cl)cc2)n1 (centres undefined),?,-2.8%,-0.1,-21.7%,16.8µM*
COC(=O)c1cc(N2C(=O)C3C4C=CC(CC4)C3C2=O)ccc1Cl (centres undefined),11.4%,-27.6%,-2.9,1.4%,-7.6%
CC1CCCC2(C1)NC(=S)N(c1ccccc1)N2 (centres undefined),?,-4.6%,-1.8,16.4%,-5.0%
FC(F)(F)c1cc(CNC2CCC23CCC(c2ccccc2)CC3)ccc1Cl (centres undefined),·,·,3.7,·,·
C[C@]12CC[C@@H]3c4ccc(O)cc4CC[C@H]3[C@@H]1CCC2OC(=O)CCC1CCCC1 (some centres undefined),1.2%,-15.6%,·,-13.0%,·
CCOc1ccc(N)c(SSc2cc(OCC)ccc2N)c1,10µM*,-11.5%,-22.2,-14.1%,1.68µM*
C[C@@H]1C(SC2Cn3cnc[n+]3C2)=C(C(=O)[O-])N2C(=O)[C@H]([C@@H](C)O)[C@@H]12 (some centres undefined),-3.5%,-24.7%,·,-11.2%,·
O=C(NCc1ccco1)c1cnn2c1NC(c1ccc(Br)cc1)CC2C(F)(F)F (centres undefined),?,-6.3%,1.1,?,2.99µM*
C=C1c2cccc(O)c2C(=O)C2C(=O)[C@]3(O)C(=O)C(C(N)=O)C(=O)[C@@H](N(C)C)[C@@H]3[C@@H](O)[C@H]12 (some centres undefined),-23.7%,7.94µM*,?,8.91µM*,?
SMILES,VDR inhibitor,KAT2A inh,PI4K2A block,GLS inhibitor,PLK1 PBD inh
CCC(=O)/C=C1/Sc2ccc(OC)cc2N1CCO,?,-12.0%,3.5,-20.7%,13.4µM*
COc1ccc(/C=C2/C(=O)N(c3cccc(F)c3)N=C2C)c(OC)c1,-20.3%,-4.2%,-50.8*,0.7%,?
COc1cc(C(=O)NC2CCN(CC(=O)Nc3cccc(C)c3C)CC2)cc(OC)c1OC,-20.4%,9.7%,6.7,-2.3%,26.7µM*
CC1(C)Cc2c(C#N)c(N3CCN(C(=O)c4ccco4)CC3)nc(-c3ccco3)c2CS1,?,?,?,?,-23.9%
CN1CC=C2C(C#N)=C(N)C(C#N)(C#N)[C@H](c3cccs3)[C@H]2C1,?,-5.4%,0.8,-14.1%,21.2µM*
CCCOc1ccc(C2C(=O)N(C3CCC(C)CC3)CC(=O)N2Cc2cccc(OC)c2)cc1OC (centres undefined),6.4%,-8.6%,-6.8,6.2%,·
COC(=O)[C@]12C[C@H](CC(=O)N3CCC(c4ccccc4)CC3)C(=O)N(CCc3ccc(OC)c(OC)c3)C1=C[C@H](C(C)C)O[C@@H]2C1CC1,·,·,-1.6,·,·
COc1ccc(S(=O)(=O)N(CC(N)=O)C2CCCCC2)cc1Cl,-16.0%,2.1%,2.5,-6.8%,11.9µM*
O=C(CNC(=O)Cn1cnc2sc3c(c2c1=O)CCCC3)NCc1ccccn1,-6.8%,-6.4%,-3.2,-1.4%,0.7%
CCOCCOC(=O)C1=C(C)Nc2ccc(C)cc2S1,89.1µM*,-6.7%,1.8,9.5%,?
Cc1[nH]n(-c2ccccc2)c(=O)c1C(C[N+](=O)[O-])c1ccc(Cl)cc1 (centres undefined),?,-4.6%,-25.2,?,11.9µM*
C=CCN1CCN(C(c2cc(OC)ccc2OC)c2nnnn2CC2CCCO2)CC1 (centres undefined),-20.3%,-11.9%,-8.0,-12.5%,29.9µM*
CC1=NOC(=O)/C1=C/c1ccc(O)c(Br)c1,?,26.3%,0.0,-12.6%,?
O=S(=O)(c1ccccc1)N1N=C(c2ccc(Br)cc2)CC1c1ccco1 (centres undefined),?,-1.2%,-1.7,?,2.99µM*
O=C(c1ccco1)N1CCNCC1,·,·,0.2,·,·
COC(=O)C[C@H]1CC[C@H]2[C@H](COc3ccc(NS(=O)(=O)c4cccc(OC)c4)cc3C(=O)N2C)O1,·,·,0.3,·,·
CN(C)CCCOC1(Cc2ccccc2)CCCCCC1,·,·,3.0,·,·
CCN(CC)c1nc(Nc2ccccc2)nc(Oc2ccc(=O)n(C)n2)n1,6.8%,-9.8%,1.8,-2.7%,3.0%
Cc1ccc(C)c(N(CC(N)=O)S(C)(=O)=O)c1,?,-20.4%,0.6,14.3%,26.7µM*
O=C(Cn1cccc1C(=O)c1ccccc1)NCCc1ccc(Cl)cc1,-17.1%,-3.1%,-2.0,2.8%,23.8µM*
Cc1cc(Cl)ccc1C(=O)C1CCCN(C(=O)c2cccc(N3CCCC3=O)c2)C1 (centres undefined),?,-3.4%,0.4,38.3%,23.8µM*
CCCCCCOC(=O)NC(=N)c1ccc(NCc2nc3cc(C(=O)N(CCC(=O)OCC)c4ccccn4)ccc3n2C)cc1,·,·,-0.7,·,·
COc1ccc(N2CCCC2)c(NC(=O)c2ccc([N+](=O)[O-])o2)c1,79.4µM*,-6.5%,-9.4,12.6µM*,23.8µM*
Cc1ccc(NC(=O)[C@@H]2CC(=O)O[C@@H]2c2ccccc2)cc1C,·,·,2.4,·,·
O=C(O)c1cccc(C(=O)Cc2ccccc2)c1,105.2%,-5.0%,-70.8*,6.1%,-4.8%

# Source: PubChem BioAssay
